# Source: PubChem BioAssay (several laboratories)
# PolyA inhibitor = yeast polyadenylation inhibition; S. cerevisiae SKY197-pL101 polyadenylation reporter, beta-gal luminescence; efflux-impaired pdr1/pdr3 knockout yeast; score 100 = 6 SD above DMSO; activity score, % at 12 µM; hit rate 0.02% among 300,000; AID 1875;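 active = lowest replicate activity score at least 50, where 100 means six control SD above control mean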;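 note: yeast exposed to compound for 9 h at 30 °C; higher score means more reporter readthrough which indicates perturbed polyadenylation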
# IDE inh = cellular human IDE inhibition; inhibition, % at 5.59 µM; hit rate 0.41% among 320,000; HEK cells, FAbetaB cleavage, fluorescence polarization; P14735; AID 434962;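 active = percent inhibition above the average of all tested compounds plus 3 SD, set per screening campaign, cut at about 16% in these data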;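 note: IDE supplied by intact live HEK cells; FP after avidin binding of uncleaved biotin substrate so inhibition keeps polarization high; 0% = DMSO wells and 100% = 60 µM reference IDE inhibitor Ii1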
# Target sequence (P14735 whole entry, looked up): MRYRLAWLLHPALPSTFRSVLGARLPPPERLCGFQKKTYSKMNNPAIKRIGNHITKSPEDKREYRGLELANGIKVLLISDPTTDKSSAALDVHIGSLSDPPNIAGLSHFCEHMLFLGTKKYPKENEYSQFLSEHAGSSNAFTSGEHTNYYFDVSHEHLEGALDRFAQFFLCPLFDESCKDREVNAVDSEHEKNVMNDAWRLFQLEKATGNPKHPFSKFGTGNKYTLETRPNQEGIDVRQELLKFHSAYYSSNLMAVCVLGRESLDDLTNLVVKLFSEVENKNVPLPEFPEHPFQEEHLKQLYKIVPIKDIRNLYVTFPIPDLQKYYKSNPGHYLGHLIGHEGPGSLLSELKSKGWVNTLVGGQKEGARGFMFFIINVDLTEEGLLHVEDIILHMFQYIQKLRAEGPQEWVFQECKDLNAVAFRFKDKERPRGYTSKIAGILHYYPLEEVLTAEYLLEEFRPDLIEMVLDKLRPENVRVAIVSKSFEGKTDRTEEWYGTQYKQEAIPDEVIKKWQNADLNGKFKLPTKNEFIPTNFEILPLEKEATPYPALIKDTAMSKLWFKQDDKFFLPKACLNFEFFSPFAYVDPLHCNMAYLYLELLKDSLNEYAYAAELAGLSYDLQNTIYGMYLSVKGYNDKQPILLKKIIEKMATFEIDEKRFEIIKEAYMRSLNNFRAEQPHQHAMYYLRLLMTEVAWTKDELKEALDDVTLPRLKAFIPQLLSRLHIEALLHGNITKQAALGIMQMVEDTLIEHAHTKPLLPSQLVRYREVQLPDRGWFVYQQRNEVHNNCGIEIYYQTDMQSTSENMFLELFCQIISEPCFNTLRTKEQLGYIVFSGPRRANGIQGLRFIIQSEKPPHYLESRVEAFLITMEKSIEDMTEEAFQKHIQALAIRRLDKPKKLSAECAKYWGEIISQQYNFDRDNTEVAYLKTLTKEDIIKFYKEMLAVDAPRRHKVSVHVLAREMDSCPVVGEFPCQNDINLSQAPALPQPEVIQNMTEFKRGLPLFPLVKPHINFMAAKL
# ALR H2O2 inh = blocks human ALR sulfhydryl oxidase activity | inhibition, % (no concentration beside the values) | hit rate 3.8% among 290,000 | purified ALR, DTT oxidation, H2O2 HRP-luminol luminescence | AID 485317;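 active = mean replicate inhibition above about 79%, with every replicate also reaching it, limit read from the data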
# IDE cell activ = boosts human insulin-degrading enzyme activity in HEK cells; P14735; FAbeta-B cleavage, fluorescence polarization; 0% vehicle, 100% cell-free pure enzyme wells; activation, % at 5.96 µM; hit rate 0.073% among 340,000; AID 493087;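 active = activation above the mean of all tested compounds plus 3 SD, set per screening campaign, cut at about 17% in these data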
# PfM18AAP inh = PfM18AAP enzyme inhibition; recombinant PfM18AAP, H-Glu-NHMec fluorogenic cleavage; inhibition, % at 7.35 µM; hit rate 1.2% among 290,000; AID 1822;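 active = inhibition above the campaign mean inhibition over all tested compounds plus 3 SD, cut at about 28% in these data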;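 note: 0% = plate median of test compound wells and 100% = 2 mM ZnCl2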
# CaV13 ICDI inh = Disruptors of the CACNA1D IQ motif to Ca2+-dependent inactivation inhibitor domain association, primary screening, Förster resonance energy transfer in intact living … | HEK cells, CFP/YFP FRET ICDI-IQ, plate reader, 10 min; percent FRET-ratio fall versus neutral wells | inhibition, % at 12.3 µM | hit rate 0.098% among 340,000 | AID 743397;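 active = mean replicate inhibition of at least 30% and at least 1% of replicates passing that level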;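 note: 0% = median of the neutral control wells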
# * = called active by the depositor; . = no result shown. Shown are actives, neighbours in structure and some others; about 4.1% of the full set was active somewhere.
SMILES,PolyA inhibitor,IDE inh,ALR H2O2 inh,IDE cell activ,PfM18AAP inh,CaV13 ICDI inh
O=C(NNc1c2ccccc2nc2ccccc12)C(O)c1ccccc1 (centres undefined),21.7,2.6,99.3*,10.8,-4.2,-1.1
CCCCCn1nc(C(=O)OCc2nnc(-c3ccccc3)o2)c2ccccc2c1=O,-22.9,2.7,4.7,2.5,.,-4.8
Nc1c(Nc2ccccc2)c2ccccc2oc1=O,15.3,-6.0,98.5*,4.7,1.7,-5.6
COc1ccc(N2CCN(C(=O)CCCCn3c(=O)[nH]c4ccsc4c3=O)CC2)cc1,-20.2,1.0,83.2*,-5.8,0.0,-6.1
C/C(=N\Nc1ccc(Cl)c(C(=O)O)c1)c1cc2ccccc2o1,-4.3,7.8,98.5*,0.5,11.1,.
CCOC(=O)C1CCN(C(c2ccccn2)c2c(C)[nH]c3ccccc23)CC1 (centres undefined),-7.6,0.4,53.7,3.2,3.7,-5.5
CCOC(=O)N1CCC2(CC1)C(C#N)=C(N)Oc1c2sc2nc(C)cc(C)c12,0.6,-0.4,13.5,-7.9,26.9,-6.2
O=C(c1ccccc1)c1cccn1CC(=O)N1CCN(c2ccccc2)CC1,8.4,8.7,96.8*,1.5,6.2,.
Cc1ccc(S(=O)(=O)/N=C2/NC(=O)/C(=C/c3ccccc3)S2)cc1,-0.3,-2.8,30.2,-1.1,-3.6,-4.4
COC(=O)c1c(NC(=O)Cc2ccccc2)sc2c1CC(C)(C)NC2(C)C,0.7,1.2,0.2,2.8,28.7*,-4.7
CC(=O)CNc1ccc(S(=O)(=O)N/N=C/c2ccccc2)cc1,1.8,5.6,.,7.6,3.7,-4.7
O=C1CCCCN1CC(=O)N1CCCC(Nc2ccc(F)c(F)c2)C1 (centres undefined),-9.9,0.3,25.5,1.2,7.6,-7.2
CCOc1cc(/C=N/NC(=O)c2ccccc2-n2cccc2)ccc1O,.,0.1,98.8*,-4.7,.,-6.1
CCCCn1c(=O)c(CCC(=O)OCC(=O)Nc2ccc(F)c(Cl)c2)nc2ccccc21,-5.7,-3.7,-29.4,-5.6,9.6,-14.5
O=c1ccc(N=Nc2ccccc2)ccc1O,-17.3,-0.3,98.0*,6.0,16.5,-18.9
COc1cc(O)ccc1C(=O)CCc1ccc(O)cc1,15.4,4.0,99.3*,2.4,3.5,-4.2
COc1cccc(-c2csc(NC3OC(=O)c4c3ccc(OC)c4OC)n2)c1 (centres undefined),0.6,-1.0,97.3*,.,-14.9,-3.0
Cc1ncoc1C(=O)N1CCCC(C(=O)c2ccc(C(F)(F)F)cc2)C1 (centres undefined),-8.1,-2.2,-5.3,4.2,-2.6,-0.1
C/C(=N\Nc1ccc(Cl)c(C(=O)O)c1)c1cccc2ccccc12,-16.5,-0.2,-8.2,2.6,-3.1,-4.6
c1ccc2[nH]c(SCc3cn4cccnc4n3)nc2c1,-0.5,-3.0,99.2*,2.4,-6.2,-3.6
CC(O)c1cc2c(cc1NC(=O)c1cnn3c1NC(c1ccco1)CC3C(F)(F)F)OCO2 (centres undefined),-7.2,0.1,-4.6,3.3,29.2*,-1.1
Cc1nc(N)sc1C(=O)N/N=C/c1c[nH]c2ccccc12,-0.3,4.0,90.6*,2.3,10.0,-4.9
CN(C)CC(C)(C)CN=Cc1c(O)[nH]c2ccccc12,-28.7,6.7,99.4*,-0.1,3.5,-4.2
CCOC(=O)N1CCC(NC(=O)c2cc(C(=O)Nc3cccc(OC)c3)ccc2CO)CC1,9.5,4.9,16.6,-6.7,-1.3,.
C/C(=N\NC(=O)c1ccccc1O)C1C(=O)c2ccccc2C1=O,10.3,3.0,97.7*,4.1,19.0,-3.9
SMILES,PolyA inhibitor,IDE inh,ALR H2O2 inh,IDE cell activ,PfM18AAP inh,CaV13 ICDI inh
O=C(Nc1ccc(SC(F)F)cc1)c1ccc(F)cc1,-12.3,1.1,2.1,6.4,-1.3,0.8
Cc1nnc(SCC(=O)c2ccccc2)n1Cc1ccccc1,-1.4,2.7,84.8*,5.3,-6.5,-3.3
Cc1ccc2nc(N3CCN(c4ccccc4)CC3)c(C=O)c(=O)n2c1,-8.9,0.8,1.0,-4.3,-4.0,-4.7
Cc1cc(=O)[nH]c(SCC(=O)Nc2ccc(F)cc2)c1C#N,-0.2,-0.1,91.3*,.,3.6,-5.5
O=C(CCCn1cncn1)N1CCCC(Nc2ccc(F)cc2)C1 (centres undefined),13.2,.,98.2*,1.3,4.9,-3.0
Cc1nc2ccccc2nc1N1CCCCC1,.,.,.,2.8,-2.7,.
CCn1c(SCC(=O)Nc2ccc(N(C)C)cc2)nnc1C1CC1,6.3,-3.5,98.9*,-0.3,10.7,-3.0
C=CCn1c(=S)[nH]c2sccc2c1=O,-1.2,-2.8,97.6*,6.6,-5.7,-3.7
C=CCn1c(CCSCc2ccc(OC)c(C)c2)n[nH]c1=S,3.9,6.0,44.2,-3.3,14.3,-14.2
Cc1cccc(C)c1NC(=O)CSCC(=O)O,4.9,1.0,-2.8,4.3,-4.2,-5.4
CC1CC2=C(C(=O)O1)C(c1ccc(Cl)cc1)Nc1ccccc1N2 (centres undefined),6.7,0.1,98.8*,2.4,-1.2,-5.0
CCN(CCNC(=O)C1CCCN(S(=O)(=O)CC)C1)c1ccccc1 (centres undefined),32.2,-0.7,98.6*,2.2,20.1,.
Nc1ccccc1OCP(=O)(c1ccccc1)c1ccccc1,-4.3,3.4,96.2*,5.3,-8.0,-2.0
CC1CCc2c(nc3ncnn3c2N2CCN(c3ccccc3)CC2)C1 (centres undefined),-5.4,3.7,98.7*,2.2,4.8,-4.0
COc1ccc(C2CC23N=C(c2ccccc2)OC3=O)cc1 (centres undefined),-1.8,-3.1,96.8*,4.9,0.4,-3.5
